# PubChem BioAssay (Tox21)
# Inconclusive results are not listed. Entries that show only a call come without a potency. Calls of active or inactive are those of the source. Unless noted, calls follow the shape of the dose curve; as a rule, active = well fitted curve in the direction sought with a large enough effect in the repeat runs; inconclusive = weak or mixed curves; inactive = no such curve, though single readings can be large; an effect the other way counts as inactive or inconclusive.
# Key:
# [1] = qHTS assay to identify small molecule antagonists of the vitamin D receptor (VDR) signaling pathway - cell viability counter screen (AID 743225); also: nearly all actives have a fitted effect of over 50% in size
# How it was run: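 Parallel cytotoxicity test: VDR-UAS-bla HEK 293T, 3 nM (final) 1-alpha,25-dihydroxyvitamin D3 with test compound, 16 h, 37C. Endpoint is CellTiter-Glo luminescence in the same wells.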
# [2] = qHTS assay to identify small molecule agonists of the NFkB signaling pathway (AID 1159509; active = well fitted curve in the direction sought with a large enough effect in the signal ratio in the repeat runs, not every such curve was filed as active; the % refers to the signal ratio; also: series mostly up to about 61 µM)
# How it was run: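 Readout: FRET fluorescence, 405 nm excitation, 460/530 nm emission; beta-lactamase expression disrupts FRET. Cells: ME-180 stably carrying NF-kB-driven bla reporter. Compound exposure 5 hr, 37 C, 5% CO2.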
# [3] = qHTS assay to identify small molecule agonists of the NFkB signaling pathway - cell viability counter screen (AID 1159515; calls by dose curve; also: nearly all actives have a fitted effect of over 55% in size; also: potency is read from the fitted curve at half-maximal effect)
# How it was run: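 Parallel cytotoxicity counter screen in ME-180 cells carrying an NFkB-response-element beta-lactamase reporter, 2,000 cells/well. Compound exposure lasted 5 hr at 37 C, 5% CO2. Cell viability was quantified by CellTiter-Glo luminescence.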
# [4] = qHTS assay to identify small molecule agonists of the endoplasmic reticulum stress response signaling pathway (AID 1159516; active = well fitted activation curve with a large enough effect in the signal ratio in the repeat runs, not every such curve was filed as active; the % refers to the signal ratio)
# How it was run: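 Using a HeLa line with an ESRE-driven beta-lactamase gene, agonist activity was measured by FRET substrate fluorescence (460 and 530 nm emission) after cells were treated with compounds for 5 hr at 37 C and 5% CO2.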
# [5] = qHTS assay to identify small molecule antagonists of the retinoid-related orphan receptor gamma (ROR-gamma) signaling pathway - cell viability counter screen (AID 1159520); also: nearly all actives have a fitted effect of over 50% in size
# How it was run: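 Tet-on ROR gamma CHO cells (1,000/well) were plated 4 hr, given compounds in DMSO for 2 hr at 37 C, then induced with 1 uM final doxycycline for 16 hr. Viability was read as ATP by CellTiter-Glo luminescence after 30 min.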
# [6] = target: Nuclear receptor ROR-gamma (Homo sapiens) (UniProt P51449); test: qHTS assay to identify small molecule antagonists of the retinoid-related orphan receptor gamma (ROR-gamma) signaling pathway (AID 1159521;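 also: CHO cells with doxycycline inducible ROR-gamma driving an RORE luciferase reporter; top concentration of the series differs between compounds; nearly all actives have a fitted effect of over 50% in size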)
# How it was run: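 Decreased RORE-driven luciferase luminescence indicates antagonism. Tet-on RORγ CHO cells received compound, then 1 uM final doxycycline 2 h later; signal read after 16 h incubation.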
# [7] = qHTS assay to identify small molecule agonists of the AP-1 signaling pathway - cell viability counter screen (AID 1159525; calls by dose curve; also: nearly all actives have a fitted effect of over 55% in size)
# How it was run: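 Each titration point was normalised to DMSO and tetra n-octyl ammonium bromide controls. The read was Cell Titer Glo luminescence after 30 min at RT, following 5 h compound exposure of ME-180 AP-1-bla cells at 37 °C.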
# [8] = qHTS assay to identify small molecule agonists of the AP-1 signaling pathway (AID 1159526; calls by dose curve)
# [9] = qHTS assay to identify small molecule agonists of the RXR signaling pathway - cell viability counter screen (AID 1159529); also: nearly all actives have a fitted effect of over 50% in size; also: potency is read from the fitted curve at half-maximal effect
# How it was run: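 In this parallel viability measure, GeneBLAzer RXR-alpha HEK 293T cells (2% charcoal-stripped FBS) were given a 5 hr preincubation, treated with compounds 16 hr at 37 C, and read by CellTiter-Glo luminescence.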
# [10] = qHTS assay to identify small molecule agonists of the retinoic acid receptor (RAR) signaling pathway (AID 1159553); also: potency is read from the fitted curve at half-maximal effect
# How it was run: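 Quantitative high-throughput format: the Tox21 10K library was tested on C3RL4 RARE-luciferase cells for 6 hr at 37 C and 5% CO2, with luminescence measured after a 30 min room-temperature reagent step.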
# [11] = qHTS assay to identify small molecule antagonists of the estrogen related receptor (ERR) signaling pathway from Tox21 library - cell viability counter screen (AID 1224834); also: nearly all actives have a fitted effect of over 30% in size; also: potency is read from the fitted curve at half-maximal effect
# How it was run: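 Compounds in DMSO were pinned onto ERR cells that had been incubated for 6 h, and the plates were held at 37 C for 17.5 h. CellTiter-Fluor reagent was then added and fluorescence was measured after 30 min.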
# [12] = qHTS assay to identify small molecule antagonists of the retinoid acid receptor (RAR) signaling pathway - cell viability counter screen (AID 1159551); also: nearly all actives have a fitted effect of over 35% in size
# How it was run: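 ATP-based viability, C3RL4 cells, 6 h at 37 C with 1 uM final retinol co-added after compound; luminescence read 30 min post CellTiter-Glo, RT.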
# [13] = qHTS assay to identify small molecule antagonists of the retinoic acid receptor (RAR) signaling pathway (AID 1159552; also: nearly all actives have a fitted effect of over 50% in size)
# How it was run: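 C3RL4 RARE-luc cells, overnight plating; retinol 1 uM final added right after compound; 6 hr 37 C; luciferase read at 30 min RT.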
# [14] = target: Retinoic acid receptor RXR-alpha (Homo sapiens) (UniProt P19793); test: qHTS assay to identify small molecule agonists of the RXR signaling pathway (AID 1159527; calls by dose curve; also: nearly all actives have a fitted effect of over 35% in size)
# How it was run: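 16 hr incubation of compound-treated RXR-alpha-UAS-bla HEK 293T cells (2% charcoal-stripped FBS, 37 C) preceded a 2 hr room-temperature LiveBLAzer FRET substrate step and blue/green fluorescence measurement.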
# Chain of Retinoic acid receptor RXR-alpha (Homo sapiens) (P19793 whole entry, looked up): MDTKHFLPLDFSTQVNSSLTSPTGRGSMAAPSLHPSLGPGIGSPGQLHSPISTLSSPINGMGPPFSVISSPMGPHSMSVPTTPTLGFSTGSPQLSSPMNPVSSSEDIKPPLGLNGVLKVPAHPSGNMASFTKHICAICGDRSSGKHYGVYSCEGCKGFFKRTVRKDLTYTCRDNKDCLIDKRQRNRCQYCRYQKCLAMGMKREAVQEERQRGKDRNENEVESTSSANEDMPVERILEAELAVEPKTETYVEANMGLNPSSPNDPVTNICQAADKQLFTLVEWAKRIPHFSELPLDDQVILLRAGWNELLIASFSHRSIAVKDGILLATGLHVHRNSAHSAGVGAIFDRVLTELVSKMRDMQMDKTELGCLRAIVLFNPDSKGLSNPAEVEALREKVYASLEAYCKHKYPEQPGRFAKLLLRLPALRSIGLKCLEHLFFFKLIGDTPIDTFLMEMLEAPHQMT
Structure (SMILES),Potency [1],outcome [2],Potency [3],Potency [4],Potency [5],Potency [6],Potency [7],outcome [8],Potency [9],Potency [10],Potency [11],Potency [12],Potency [13],Potency [14]
COc1ccc(-c2cc(C(F)F)nn2-c2ccc(S(N)(=O)=O)cc2)cc1F,inactive,inactive,inactive,inactive,inactive,inactive,inactive,inactive,inactive,inactive,inactive,–,–,–
OCC(CO)n1cnc(-c2ccc(F)cc2)c1-c1ccnc(Oc2ccccc2)n1,inactive,inactive,inactive,inactive,inactive,inactive,inactive,inactive,inactive,–,inactive,inactive,–,–
COc1ccc(-c2cc(=S)ss2)cc1,inactive,inactive,inactive,inactive,inactive,inactive,inactive,–,inactive,26.6 µM (active),–,inactive,inactive,–
COc1cc(C(C)=O)ccc1OCCCN1CCC(c2noc3cc(F)ccc23)CC1,inactive,inactive,inactive,inactive,inactive,inactive,inactive,–,inactive,–,–,inactive,–,–
O=C(O)c1cccc(Oc2ccccc2)c1,inactive,inactive,inactive,inactive,inactive,inactive,inactive,inactive,inactive,inactive,inactive,inactive,inactive,–
CC(C)COC(=O)c1ccc(O)cc1,inactive,inactive,inactive,inactive,inactive,inactive,inactive,–,inactive,–,inactive,inactive,–,inactive
Nc1ccc(NC(=O)c2ccc(N)cc2)cc1,–,inactive,inactive,inactive,inactive,inactive,inactive,inactive,–,–,inactive,–,–,–
CC(C)(O)c1coc(S(=O)(=O)NC(=O)Nc2c3c(cc4c2CCC4)CCC3)c1,inactive,inactive,inactive,inactive,inactive,inactive,inactive,inactive,–,–,inactive,inactive,inactive,–
O=C(/C=C/c1ccc([N+](=O)[O-])cc1)c1ccccc1,inactive,inactive,inactive,inactive,inactive,inactive,inactive,–,–,30.7 µM (active),54.6 µM (active),inactive,inactive,–
COC(=O)Nc1nc2ccc(C(=O)C3CC3)cc2[nH]1,inactive,inactive,inactive,inactive,inactive,inactive,inactive,inactive,inactive,–,–,inactive,inactive,–
O=C(Oc1ccccc1)c1ccc2ccccc2c1O,inactive,inactive,inactive,inactive,inactive,inactive,inactive,inactive,–,0.864 µM (active),inactive,inactive,inactive,–
CCCCCCCC/C=C\CCCCCCCC(=O)OCCO,inactive,inactive,inactive,inactive,inactive,inactive,inactive,–,–,inactive,inactive,inactive,–,–
CCN(CC)CCOc1ccccc1C(=O)CCc1ccccc1,inactive,inactive,12 µM (active),inactive,inactive,inactive,inactive,–,9.52 µM (active),inactive,–,inactive,–,–
CC(C)Cc1ccc(CC(=O)O)cc1,inactive,inactive,inactive,inactive,inactive,inactive,inactive,–,inactive,–,inactive,inactive,inactive,inactive
